Experiment [1] can be described thus: qHTS assay to identify small molecule agonists of the androgen receptor (AR) signaling pathway in the presence of an antagonist - cell viability counter screen (AID 1259379). Also: nearly all actives have a fitted effect of over 25% in size. Also: potency is read from the fitted curve at half-maximal effect. The method in brief:
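Viability counter screen: CellTiter-Fluor fluorescence, measured in the same wells as the luciferase read-out. MDA-kb2 cells, 3,000/well, with nilutamide at 3.0uM final and compounds at 15 concentrations, 16 hr at 37C, 0% CO2.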
On the technique in general: In qHTS, concentration-response curves come from the screen itself.

Experiment [2] can be described thus: qHTS assay to identify small molecule agonists of the estrogen receptor beta (ER-beta) signaling pathway - cell viability counter screen (AID 1259380). Also: nearly all actives have a fitted effect of over 30% in size. Also: potency is read from the fitted curve at half-maximal effect. In short, it runs like this: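 Luminescence read-out (CellTiter-Glo, 30 min, room temp) taken in the same wells as the beta-lactamase reporter assay; ER-beta-UAS-bla HEK293T cells exposed to DMSO-dissolved compounds for 16 hr at 37C in 2% charcoal-stripped FBS medium.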

A short description of experiment [3]: qHTS assay to identify small molecule antagonists of the estrogen receptor beta (ER-beta) signaling pathway - cell viability counter screen (AID 1259382). Also: nearly all actives have a fitted effect of over 55% in size. Also: potency is read from the fitted curve at half-maximal effect. The method in brief:
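Luminescent ATP read-out (CellTiter-Glo, 30 min, RT) taken in the same wells as the bla reporter assay. HEK293T ER-beta-UAS-bla cells in 2% charcoal-stripped FBS were exposed to compounds with 1nM E2 for 16 hr at 37C.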

Experiment [4] addresses Estrogen receptor (Homo sapiens) (UniProt P03372). Put plainly: qHTS assay to identify small molecule agonists of the estrogen receptor alpha (ER-alpha) signaling pathway in the presence of an antagonist (AID 1259383; calls by dose curve; also: top concentration of the series differs between compounds; nearly all actives have a fitted effect of over 15% in size). The method in brief:
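Luciferase luminescence (ONE-Glo, 30min at room temperature) measured in VM7Luc4E2 cells after 22hr compound exposure at 15 concentrations, with 10.0nM ICI-182,780 final present; cells express endogenous ER-alpha and carry four EREs upstream of luciferase.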

Experiment [5] is described as follows: qHTS assay to identify small molecule agonists or antagonists of the thyroid stimulating hormone receptor (TSHR) signaling pathway - wild type cell line counter screen (AID 1259384; calls by dose curve). The method in brief:
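Counter screen in untransfected Hek293: compounds (15-point titration, triplicate) plus phosphodiesterase inhibitor Ro20-1724 added after 18 h plating; 30 min RT. Intracellular cAMP via competitive d2/cryptate immunoassay, 1 h incubation.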

In experiment [6] the target is Thyrotropin receptor (Homo sapiens) (UniProt P16473). The experiment in a line: qHTS assay to identify small molecule antagonists of the thyroid stimulating hormone receptor (TSHR) signaling pathway (AID 1259385; calls by dose curve; also: nearly all actives have a fitted effect of over 20% in size; also: potency is read from the fitted curve at half-maximal effect). In short, it runs like this:
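Antagonist mode: compound-treated TSHR-expressing HEK293 cells were stimulated with 1.5 ng/mL TSH (final) in presence of Ro20-1724 for 30 min at RT. HTRF cAMP detection after 1 h; each compound tested at 15 concentrations, triplicate.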

A short description of experiment [7]: qHTS assay to identify small molecule agonists of the estrogen receptor alpha (ER-alpha) signaling pathway in the presence of an antagonist - cell viability counter screen (AID 1259386).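 Also: cells exposed to compounds for 22 h at 37 °C before the viability read; nearly all actives have a fitted effect of over 30% in size.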 Also: potency is read from the fitted curve at half-maximal effect. The method in brief:
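Read-out: CellTiter-Fluor fluorescence after 1hr reagent incubation, measured in the same wells as the luciferase readout. VM7Luc4E2 cells were exposed to 15 compound concentrations with 10.0nM ICI-182,780 for 22hr at 37C.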

In experiment [8] the target is Progesterone receptor (Homo sapiens) (UniProt P06401). The experiment in a line: qHTS assay to identify small molecule agonists of the progesterone receptor (PR) signaling pathway (AID 1346784; calls by dose curve; also: nearly all actives have a fitted effect of over 30% in size). The method in brief:
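Seed PR-UAS-bla HEK 293T cells (2% charcoal-stripped FBS), incubate 6 hr at 37C; add compounds in DMSO, 16 hr at 37C; add LiveBLAzer B/G substrate, 2 hr RT; read fluorescence intensity.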

The nature of experiment [9]: qHTS assay to identify small molecule antagonists of the progesterone receptor (PR) signaling pathway - cell viability counter screen (AID 1346798). Also: nearly all actives have a fitted effect of over 50% in size. Also: potency is read from the fitted curve at half-maximal effect. In short, it runs like this: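 Measures cytotoxicity in parallel with the PR antagonist reporter read: HEK293T PR-UAS-bla cells get compound and R5020 for 16 hr, and remaining viable cells are quantified by CellTiter-Glo luminescence.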

Experiment [10] can be described thus: qHTS assay to identify small molecule antagonists of the TGF-beta/Smad signaling pathway - cell viability counter screen (AID 1346824). Also: nearly all actives have a fitted effect of over 50% in size. The method in brief:
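Cytotoxicity counter-screen run in the same wells as the beta-lactamase Smad reporter read: CellTiter-Glo luminescence after 30 min at room temperature. HEK 293T SBE-bla cells had 5 hr compound exposure at 37 C with TGF-beta1 (0.25 ng/mL stock).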

Experiment [11] is described as follows: qHTS assay to identify small molecule agonists of the TGF-beta/Smad signaling pathway - cell viability counter screen (AID 1346829). Also: top concentration of the series differs between compounds; nearly all actives have a fitted effect of over 45% in size. In short, it runs like this: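 Here the cytotoxicity of library compounds is measured in SBE-bla HEK 293T cells treated for 5 hr, using CellTiter-Glo added to wells already read for the beta-lactamase reporter.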
Experiment [12] can be described thus: qHTS assay to identify small molecule agonists of the TGF-beta/Smad signaling pathway (AID 1346859; active = well fitted activation curve with a large enough effect in the signal ratio in the repeat runs, not every such curve was filed as active; the % refers to the signal ratio; also: series mostly up to about 77 µM). In short, it runs like this:
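Beta-lactamase reporter activity downstream of Smad binding elements was measured in stably transfected HEK 293T cells; compounds were incubated for 5 hr, substrate for 2 hr at room temperature.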

Experiment [13] has as its target Thyrotropin-releasing hormone receptor (Homo sapiens) (UniProt P34981). The experiment in a line: qHTS assay to identify small molecule antagonists of the thyrotropin-releasing hormone receptor (TRHR) signaling pathway (AID 1346877; active = well fitted inhibition curve with a large enough effect in the repeat runs, not every such curve was filed as active; also: series mostly up to about 51 µM). The method in brief:
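HEK293/TRHR cells, 18 h, 37 °C; Ca2+ dye 2 h; cpd 5 min RT; TRH 1 nM final; fluorescence read 3 min, 1 s intervals; 15 concs, triplicate.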

Experiment [14] has the same target. The experiment in a line: qHTS assay to identify small molecule agonists of the thyrotropin-releasing hormone receptor (TRHR) signaling pathway (AID 1346891; calls by dose curve;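 also: HEK293 cells expressing TRHR with calcium dye readout; series mostly up to about 58 µM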). The method in brief:
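Overnight-plated (18 h, 37 °C, 5% CO2) TRHR-Hek293 cells; 2 h calcium dye at 37 °C; compound in DMSO; 3-min kinetic fluorescence read.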

A short description of experiment [15]: Human pregnane X receptor (PXR) small molecule agonists, qHTS cell viability counter screen (AID 1346977). Also: nearly all actives have a fitted effect of over 50% in size. Also: potency is read from the fitted curve at half-maximal effect. In short, it runs like this: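 After a 5hr pre-incubation, PXR-Luc HepG2 cells received compounds plus positive control in DMSO and were kept 24hr at 37C. Cell viability was quantified by fluorescence from CellTiter-Fluor added for the final hour.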
Experiment [16] can be described thus: Caspase-3/7 induction in HepG2 cells by small molecules, qHTS assay (AID 1346978). Also: nearly all actives have a fitted effect of over 15% in size. Also: potency is read from the fitted curve at half-maximal effect. In short, it runs like this:
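Caspase-3/7 induction was measured by Caspase-Glo 3/7 luminescence (30 min, room temperature) after a 17 hr compound exposure of wild-type HepG2 cells seeded at 2,000 per well and pre-incubated 5 hr.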

Experiment [17] in a line: Caspase-3/7 induction in CHO-K1 cells by small molecules, qHTS cell viability counter screen (AID 1346979). Also: nearly all actives have a fitted effect of over 35% in size. Also: potency is read from the fitted curve at half-maximal effect. In short, it runs like this: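 Multiplexed with Caspase-Glo 3/7 in CHO-K1 cells, this counter screen added CellTiter-Fluor after 16hr of compound exposure and recorded fluorescence 1hr later.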
In experiment [18] the target is Progesterone receptor (Homo sapiens) (UniProt P06401). Put plainly: qHTS assay to identify small molecule antagonists of the progesterone receptor (PR) signaling pathway (AID 1346795; active = well fitted inhibition curve with a large enough effect in the signal ratio in the repeat runs, not every such curve was filed as active; the % refers to the signal ratio). The method in brief: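 Screening used a GripTite HEK293T line with PR-responsive UAS-beta-lactamase. Cells were challenged with compound in the presence of 1 nM R5020 final for 16 hr at 37C; B/G FRET substrate, 2 hr room temperature, fluorescence.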
Sequence of Progesterone receptor (Homo sapiens) (P06401 whole entry, looked up): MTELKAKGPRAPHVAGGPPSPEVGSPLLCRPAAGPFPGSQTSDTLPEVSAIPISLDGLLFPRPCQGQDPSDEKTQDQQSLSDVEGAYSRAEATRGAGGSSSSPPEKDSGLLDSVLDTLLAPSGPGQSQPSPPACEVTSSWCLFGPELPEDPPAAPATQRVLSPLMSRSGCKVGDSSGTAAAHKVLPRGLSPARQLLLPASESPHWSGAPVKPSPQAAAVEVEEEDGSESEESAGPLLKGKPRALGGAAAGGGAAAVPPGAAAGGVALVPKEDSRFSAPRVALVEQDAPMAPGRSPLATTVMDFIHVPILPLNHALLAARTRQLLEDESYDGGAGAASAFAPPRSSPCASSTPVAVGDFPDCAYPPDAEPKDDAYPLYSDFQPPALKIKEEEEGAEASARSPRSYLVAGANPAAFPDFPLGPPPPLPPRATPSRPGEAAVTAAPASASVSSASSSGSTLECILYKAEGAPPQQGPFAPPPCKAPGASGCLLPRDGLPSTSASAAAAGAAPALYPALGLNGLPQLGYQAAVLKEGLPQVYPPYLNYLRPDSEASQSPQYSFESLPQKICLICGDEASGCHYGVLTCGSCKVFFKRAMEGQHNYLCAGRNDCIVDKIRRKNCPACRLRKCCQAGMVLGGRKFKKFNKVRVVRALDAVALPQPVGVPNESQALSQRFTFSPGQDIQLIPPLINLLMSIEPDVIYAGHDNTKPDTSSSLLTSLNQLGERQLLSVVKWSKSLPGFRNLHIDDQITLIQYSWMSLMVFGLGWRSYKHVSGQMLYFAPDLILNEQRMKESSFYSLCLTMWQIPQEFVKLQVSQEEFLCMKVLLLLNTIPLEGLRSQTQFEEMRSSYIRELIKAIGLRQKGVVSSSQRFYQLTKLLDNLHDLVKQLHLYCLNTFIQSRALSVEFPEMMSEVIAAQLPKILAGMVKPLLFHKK

For experiment [19], the target named is Androgen receptor (Homo sapiens) (UniProt P10275). Put plainly: qHTS assay to identify small molecule agonists of the androgen receptor (AR) signaling pathway in the presence of an antagonist (AID 1259381; calls by dose curve; also: nearly all actives have a fitted effect of over 15% in size). The method in brief:
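Luciferase read-out (ONE-Glo, 30min room temperature) in MDA-kb2 MMTV-reporter cells; agonist mode run in presence of AR antagonist nilutamide, 3.0uM final. Compounds tested as 15-point series, 16hr exposure at 37C, 0% CO2.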

Experiment [20] can be described thus: qHTS assay to identify small molecule agonists of the progesterone receptor (PR) signaling pathway - cell viability counter screen (AID 1346799; calls by dose curve; also: nearly all actives have a fitted effect of over 45% in size). In short, it runs like this: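 Using the same plates as the PR reporter screen, HEK293T PR-UAS-bla cells received compounds for 16 hr at 37C and were then lysed with CellTiter-Glo; luminescence was read 30 min later at room temperature.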

Inconclusive results are not listed. Active and inactive are the calls of the source. Unless noted, calls follow the shape of the dose curve; as a rule, active = well fitted curve in the direction sought with a large enough effect in the repeat runs; inconclusive = weak or mixed curves; inactive = no such curve, though single readings can be large; an effect the other way counts as inactive or inconclusive.

Sequence of Estrogen receptor (Homo sapiens) (P03372 whole entry, looked up): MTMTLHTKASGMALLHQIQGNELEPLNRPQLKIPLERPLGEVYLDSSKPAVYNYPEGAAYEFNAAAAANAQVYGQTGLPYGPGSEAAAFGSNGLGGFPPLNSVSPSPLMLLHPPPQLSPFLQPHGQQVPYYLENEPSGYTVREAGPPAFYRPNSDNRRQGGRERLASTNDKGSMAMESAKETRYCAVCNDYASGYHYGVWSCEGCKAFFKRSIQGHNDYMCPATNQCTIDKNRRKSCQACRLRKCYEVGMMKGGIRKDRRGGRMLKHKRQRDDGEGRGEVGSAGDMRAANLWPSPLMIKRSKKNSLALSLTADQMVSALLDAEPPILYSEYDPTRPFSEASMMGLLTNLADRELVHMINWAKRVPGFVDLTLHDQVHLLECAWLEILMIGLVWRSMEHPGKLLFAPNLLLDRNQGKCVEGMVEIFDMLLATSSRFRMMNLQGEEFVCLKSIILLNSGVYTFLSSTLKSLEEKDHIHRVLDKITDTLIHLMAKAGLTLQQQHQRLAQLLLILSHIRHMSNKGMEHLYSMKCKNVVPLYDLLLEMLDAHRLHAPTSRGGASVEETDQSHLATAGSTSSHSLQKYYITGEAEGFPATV
Sequence of Thyrotropin-releasing hormone receptor (Homo sapiens) (P34981 whole entry, looked up): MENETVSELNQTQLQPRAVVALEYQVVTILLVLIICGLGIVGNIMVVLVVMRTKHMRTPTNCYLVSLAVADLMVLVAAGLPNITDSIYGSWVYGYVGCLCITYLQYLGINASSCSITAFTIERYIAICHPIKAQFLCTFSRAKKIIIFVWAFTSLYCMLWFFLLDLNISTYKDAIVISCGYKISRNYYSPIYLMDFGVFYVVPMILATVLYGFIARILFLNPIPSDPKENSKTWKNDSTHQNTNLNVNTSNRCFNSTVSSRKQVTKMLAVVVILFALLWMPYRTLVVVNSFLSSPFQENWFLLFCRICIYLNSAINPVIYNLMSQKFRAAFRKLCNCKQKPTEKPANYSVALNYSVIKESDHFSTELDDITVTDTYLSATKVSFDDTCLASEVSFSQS
Sequence of Thyrotropin receptor (Homo sapiens) (P16473 whole entry, looked up): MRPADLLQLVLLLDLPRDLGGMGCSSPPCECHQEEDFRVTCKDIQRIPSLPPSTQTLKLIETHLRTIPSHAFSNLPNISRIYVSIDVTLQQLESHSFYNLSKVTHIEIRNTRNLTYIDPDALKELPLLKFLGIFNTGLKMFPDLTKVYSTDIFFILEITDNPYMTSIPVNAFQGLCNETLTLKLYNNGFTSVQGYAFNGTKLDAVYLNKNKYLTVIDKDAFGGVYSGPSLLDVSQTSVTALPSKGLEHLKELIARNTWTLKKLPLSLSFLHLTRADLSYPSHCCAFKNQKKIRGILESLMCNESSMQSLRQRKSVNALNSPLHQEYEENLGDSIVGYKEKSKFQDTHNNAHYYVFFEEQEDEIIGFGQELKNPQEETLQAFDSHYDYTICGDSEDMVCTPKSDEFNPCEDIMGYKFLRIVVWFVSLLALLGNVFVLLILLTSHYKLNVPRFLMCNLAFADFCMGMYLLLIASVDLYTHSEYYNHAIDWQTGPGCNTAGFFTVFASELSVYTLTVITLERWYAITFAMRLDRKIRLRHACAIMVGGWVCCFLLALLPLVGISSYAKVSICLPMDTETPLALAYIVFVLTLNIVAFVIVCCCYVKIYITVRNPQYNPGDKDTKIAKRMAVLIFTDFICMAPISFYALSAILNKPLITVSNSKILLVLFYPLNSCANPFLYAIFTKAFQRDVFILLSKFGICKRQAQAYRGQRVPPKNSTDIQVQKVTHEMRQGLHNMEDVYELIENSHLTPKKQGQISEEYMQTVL
Sequence of Androgen receptor (Homo sapiens) (P10275 whole entry, looked up): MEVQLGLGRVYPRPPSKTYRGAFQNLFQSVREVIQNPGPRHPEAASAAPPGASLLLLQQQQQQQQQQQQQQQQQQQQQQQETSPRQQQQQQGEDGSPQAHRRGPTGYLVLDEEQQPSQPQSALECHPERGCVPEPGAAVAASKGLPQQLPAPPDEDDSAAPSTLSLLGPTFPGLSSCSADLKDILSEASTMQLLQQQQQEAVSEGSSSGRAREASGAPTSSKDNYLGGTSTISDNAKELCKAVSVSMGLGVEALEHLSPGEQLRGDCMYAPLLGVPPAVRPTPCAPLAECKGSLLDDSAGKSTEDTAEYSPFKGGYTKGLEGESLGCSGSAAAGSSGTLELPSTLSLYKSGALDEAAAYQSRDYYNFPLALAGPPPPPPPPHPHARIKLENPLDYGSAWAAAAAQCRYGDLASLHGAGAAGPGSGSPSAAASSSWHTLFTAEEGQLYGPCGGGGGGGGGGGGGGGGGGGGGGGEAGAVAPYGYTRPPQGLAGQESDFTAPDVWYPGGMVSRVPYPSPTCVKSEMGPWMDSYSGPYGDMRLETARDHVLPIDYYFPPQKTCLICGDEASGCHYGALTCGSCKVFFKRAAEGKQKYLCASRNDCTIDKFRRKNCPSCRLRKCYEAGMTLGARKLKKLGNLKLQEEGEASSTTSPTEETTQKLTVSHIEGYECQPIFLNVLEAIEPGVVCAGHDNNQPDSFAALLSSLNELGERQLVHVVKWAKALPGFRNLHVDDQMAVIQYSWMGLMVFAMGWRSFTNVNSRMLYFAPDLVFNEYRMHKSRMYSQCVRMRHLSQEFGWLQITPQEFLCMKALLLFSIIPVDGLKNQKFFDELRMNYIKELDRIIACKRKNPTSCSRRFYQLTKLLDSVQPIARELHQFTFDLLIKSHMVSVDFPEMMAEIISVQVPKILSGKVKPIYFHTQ

For the compound `NC(=O)C1CO1` (stereo unspecified), the Potency result in [1], in experiment [2], in experiment [3], in [4], in [5] and in experiment [6] was “inactive” in each case. Besides, the Potency entry in experiment [7], in [9], in experiment [10], in experiment [11], in experiment [13] and in [14] was “inactive” in each case. The Potency result in experiment [15], in experiment [16] and in experiment [17] was “inactive” throughout. Besides, the outcome in experiment [8] and in experiment [12] was inactive.
With `[Cl][Eu]([Cl])[Cl]`, the Potency entry in experiment [1], in [2], in experiment [3], in [4], in experiment [7] and in experiment [9] was “inactive” in each case. The Potency result in [10], in [11], in experiment [13], in [14], in [15] and in experiment [16] was “inactive” throughout. Besides, in [17], the Potency result is “inactive”. The call in [8] and in experiment [12] was inactive.
As to `C=CC(=O)O[C@H]1C[C@@H]2CC[C@@]1(C)C2(C)C`, the Potency result in experiment [1], in experiment [2], in experiment [3], in [4], in [7] and in experiment [9] was “inactive” in each case. Also, the Potency result in experiment [10], in experiment [11], in [13], in [14], in [15] and in experiment [16] was “inactive” each time. For the same compound, the Potency result in [17] was “inactive”. Moreover, the compound was called inactive in experiment [8] and in [12].
Consider `CN1CCN(CCCN2c3ccccc3Sc3ccc(Cl)cc32)CC1`, for which the Potency entry in experiment [1], in [4], in experiment [5], in [7], in experiment [10] and in [11] was “inactive” each time. In addition, the Potency result in experiment [16] was “inactive”. Further, the Potency in experiment [2] is 21.1 µM (active); in experiment [3] it was 13.3 µM (active); in experiment [6], 26.6 µM (active); in [9], 21.1 µM (active). In addition, the compound was called inactive in experiment [8] and in experiment [12].
Turning to `COc1cc(OC)nc(NC(=O)NS(=O)(=O)Nc2ccccc2C(=O)N(C)C)n1`, the Potency entry in experiment [1], in experiment [2], in experiment [3], in experiment [5], in [6] and in experiment [7] was “inactive” in each case. The Potency entry in [18], in experiment [10], in experiment [11], in experiment [13], in [14] and in [15] was “inactive” throughout. For the same compound, the Potency entry in experiment [16] and in experiment [17] was “inactive” each time. Also, the compound was called inactive in experiment [8] and in experiment [12].
Turning to `CC(O)(c1ccc(Cl)cc1)c1ccc(Cl)cc1`, the Potency result in experiment [1], in [2], in experiment [3], in experiment [4], in experiment [5] and in [6] was “inactive” throughout. In addition, the Potency entry in [7], in experiment [10], in [11] and in experiment [14] was “inactive” in each case. For the same compound, the result in [8] and in [12] was inactive.
Regarding `COc1cc(/C=C/C(=O)CC(=O)/C=C/c2ccc(O)c(OC)c2)ccc1O`, the Potency in experiment [1] was 54.8 µM (active); in experiment [2] it was 69 µM (active); in experiment [7], 61.5 µM (active); in experiment [15], 30.8 µM (active); in experiment [17], 43.5 µM (active). Also, the Potency result in experiment [19], in experiment [5] and in [13] was “inactive” each time.
As to `NCc1ccco1`, the Potency entry in [1], in [2], in experiment [3], in experiment [5], in [6] and in experiment [7] was “inactive” in each case. For the same compound, the Potency entry in experiment [18], in experiment [9], in experiment [20], in experiment [10], in experiment [11] and in [13] was “inactive” throughout. The Potency result in experiment [14], in experiment [15], in experiment [16] and in experiment [17] was “inactive” in each case. The result in [8] and in experiment [12] was inactive.
In the case of `COc1cc([C@@H]2c3cc4c(cc3[C@@H](O[C@@H]3O[C@@H]5CO[C@@H](C)O[C@H]5[C@H](O)[C@H]3O)[C@H]3COC(=O)[C@H]23)OCO4)cc(OC)c1O`, the Potency result in experiment [1], in [2], in experiment [3], in experiment [5], in experiment [6] and in [7] was “inactive” each time. For the same compound, the Potency entry in [10] and in experiment [11] was “inactive” each time. The outcome in [8] was inactive. In [16], the Potency is 53.9 µM (active).
In the case of `c1ccc2cc3c4ccccc4c4ccccc4c3cc2c1`, the Potency entry in experiment [1], in [2], in experiment [3], in experiment [5], in experiment [6] and in [7] was “inactive” in each case. For the same compound, the Potency entry in [18], in experiment [9], in [20], in experiment [10], in experiment [11] and in experiment [13] was “inactive” each time. For the same compound, the Potency result in experiment [14] was “inactive”. Besides, the call in experiment [8] and in [12] was inactive. Besides, the results for the Potency in experiment [16] and in [17] were 6.89 µM (active) and 27.4 µM (active), respectively.

Values taken from PubChem BioAssay (Tox21).
